Reference: PubChem BioAssay (Tox21)
Inconclusive results are not listed. The source made the active and inactive calls. The call rests on the fitted dose curve; in most records, active means well fitted activation curve with a large enough effect in the signal ratio in the repeat runs (not every such curve was filed as active); inconclusive means weak or mixed curves; inactive means flat fitted curve, though single readings scatter; the % refers to the signal ratio.

Test: p53 small molecule agonists, cell-based qHTS assay (AID 1963582)
Conditions: HCT-116 p53RE-bla reporter, beta-lactamase FRET ratio, 16 h; series mostly up to 66 µM; activation: at the top concentration
From the text: National Center for Advancing Translational Sciences [NCATS]
Division of Preclinical Innovation [DPI]
U.S. Environmental Protection Agency [EPA]
National Institutes of Environmental Health Sciences [NIEHS]
National Toxicology Program [NTP]
U.S. Food and Drug Administration [FDA]
p53, a tumor suppressor protein, is activated following cellular insult, including DNA damage and other cellular stresses. The activation of p53 regulates cell fate by inducing DNA repair, cell cycle arrest, apoptosis, or cellular senescence. The activation of p53, therefore, is a good indicator of DNA damage and other cellular stresses. […] The activation of the reporter gene under culture conditions can be detected by fluorescence intensity. This cell line was used to screen the Tox21 10K compound library in a 1536-well plate format and to identify agonists that activate the p53 signaling pathway.
Tox21 Assay Protocol Summary:
The p53RE-bla cells were dispensed at 4,000 cells/5 ul/well in 1536-well black wall/clear bottom plates using a Multidrop dispenser. After the assay plates were incubated at a 37 C/5% CO2 incubator for 5 hours, 23 nL of compounds dissolved in DMSO, positive controls or DMSO only was transferred to the assay plate by a pin tool. The plates were incubated at 37 C for 16 hours. After 1 uL of LiveBLAzerTM B/G FRET substrate was added using a Flying Reagent Dispenser, the plates were incubated at room temperature for 2 hours, and fluorescence intensity was measured by an Envision plate reader.
On the % scale 0 is the no-effect control and ±100 the full control effect.

| Structure (SMILES) | activation | Potency |
| --- | --- | --- |
| O=S(=O)(O)c1cccc2ccccc12 | 1.25% (inactive) |  |
| CCCC(=O)C(C)=O | 1.3% (inactive) |  |
| CCCC[O][Al]([O]CCCC)[O]CCCC | 0.0709% (inactive) |  |
| NNC(=O)c1cccc(C(=O)NN)c1 | -2.49% (inactive) |  |
| NS(=O)(=O)c1cc2c(cc1Cl)NC(CC1CCCC1)NS2(=O)=O (stereo not given) | 1.36% [at 30.3 µM] (inactive) |  |
| Clc1ccc2c(Cl)ccnc2c1 | -1.58% (inactive) |  |
| CC1CCCC(=O)C1=O (stereo not given) | 0.259% (inactive) |  |
| ON(Cc1ccccc1)Cc1ccccc1 | 0.831% (inactive) |  |
| C[C@@H](O)[C@H]1C(=O)N2C(C(=O)O)=C(SCCN=CN)C[C@H]12 | 1.32% [at 30.3 µM] (inactive) |  |
| C=CCCC=C | 0.538% (inactive) |  |
| COC(=O)Cc1cccc2ccccc12 | -0.268% (inactive) |  |
| CC(C)c1cccc(C(C)C)c1N | -0.973% (inactive) |  |
| CCCCCC(=O)CC | 0.543% (inactive) |  |
| Nc1c(Br)cc([N+](=O)[O-])cc1Br | 0.366% (inactive) |  |
| Cc1ccc(S(N)(=O)=O)cc1 |  | inactive |
| CCCCOCCOCCOCCCC | -5.27% (inactive) |  |
| CC(O)C(CO)C(C)O (stereo not given) | 2.27% (inactive) |  |
| CCN(C=O)CC | -2.65% (inactive) |  |
| Nc1cc(-c2ccncc2)c[nH]c1=O |  | inactive |
| CC1CCC(C(C)(C)S)C(=O)C1 (stereo not given) | -3.78% (inactive) |  |

| Structure (SMILES) | activation | Potency |
| --- | --- | --- |
| CCC1CCCCC1 | -4.08% (inactive) |  |
| CC(C)OC(=O)C(O)(CC(=O)O)CC(=O)O | -0.0746% (inactive) |  |
| CCC(=O)c1ccc(O)cc1 | 3.18% [at 30.3 µM] (inactive) |  |
| O=C(c1ccc2c(c1)C(=O)OC2=O)c1ccc2c(c1)C(=O)OC2=O | 0.54% (inactive) |  |
| C/C(=C(\CCO)SS/C(CCO)=C(\C)N(C=O)Cc1cnc(C)nc1N)N(C=O)Cc1cnc(C)nc1N | -0.008% [at 30.3 µM] (inactive) |  |
| O=C(O)CNc1ccccc1 | 1.07% (inactive) |  |
| O=S(=O)(O)c1ccc2cc(O)c(S(=O)(=O)O)cc2c1 | 1.41% (inactive) |  |
| O=C1OC(CN2CCOCC2)CN1/N=C/c1ccc([N+](=O)[O-])o1 (stereo not given) | -2.02% [at 30.3 µM] (inactive) |  |
| CCCOCCOCCO | 1.33% (inactive) |  |
| F[Si-2](F)(F)(F)(F)F | -1.99% (inactive) |  |
| CCCCCCCC(=O)N(C)C | 4.24% (inactive) |  |
| OCC(O)CN1CCN(c2ccccc2)CC1 (stereo not given) | 1.68% [at 30.3 µM] (inactive) |  |
| C[N+](C)(C)CC[N+]1(C)Cc2c(Cl)c(Cl)c(Cl)c(Cl)c2C1 | -0.0568% [at 30.3 µM] (inactive) |  |
| O=[N+]([O-])c1cncn1CCN1CCOCC1 | 1.04% [at 30.3 µM] (inactive) |  |
| CC(C)(c1cc(Br)c(OCC(Br)CBr)c(Br)c1)c1cc(Br)c(OCC(Br)CBr)c(Br)c1 (stereo not given) | 2.75% [at 30.3 µM] (inactive) |  |
| CCCCC(C)C(=O)O (stereo not given) | 1.32% (inactive) |  |
| CN(C)Cc1ccccc1O | -0.289% (inactive) |  |
| CC1(C)C(O)C(C)(C)C1O (stereo not given) | 0.075% (inactive) |  |
| CC(=O)CC(C)(C)C1CCCCC1 | 0.517% (inactive) |  |
| OC/C=C/CO | -2.64% (inactive) |  |
